# Source: PubChem (National Center for Advancing Translational Sciences (NCATS))
# Shown are actives, neighbours in structure and some others; about 5.7% of the full set was active somewhere.
# HT1080 IDH1KD tx: kills HT-1080 cells with IDH1 knockdown | HT-1080 IDH1 knockdown viability, ATP luminescence, 48 h | Potency, µM (doses to about 46.1 µM), without a hit: top-dose activity, negative = toxicity, most hits filed as cytotoxic | hit rate 2% among 360,000 | AID 686971;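 note: 0% = DMSO wells and -100% = cell-free medium wells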
#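 Luminescent ATP read-out (CellTiter-Glo, 10 min at room temperature) after 48 h compound exposure at 37 °C gave viability of IDH1-knockdown HT-1080 cells. Activity was normalised to DMSO and cell-free wells, then fitted as concentration-response curves.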
# HT1080-NT tox: kills 2HG-producing HT-1080-NT fibrosarcoma cells | HT-1080-NT fibrosarcoma viability, CellTiter-Glo ATP luminescence, 48 h | Potency, µM (doses to about 46.1 µM), inactives show at the top dose activity, negative = less viability, hits mostly cytotoxic | hit rate 1.6% among 360,000 | AID 686970;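 note: NT is the 2HG producing partner of a matched IDH1 knockdown line; 0% = DMSO-treated cells and -100% = media-only wells without cells; nearly all actives have a fitted effect of over 55% in size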
#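 Compounds were tested in concentration-response format on HT-1080-NT cells for 48 hours at 37 degrees C. Cell viability came from CellTiter-Glo luminescence; curves were classified by r2, response magnitude and activity.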
# KB-3-1 cytotox: KB-3-1 parental cell cytotoxicity; hit rate 1.4% among 400,000; Potency, µM (titrated, usually from 46.1 µM), usual class: cytotoxic; KB-3-1 viability, CellTiter-Glo ATP luminescence, 72 h; note: nearly all actives have a fitted effect of over 60% in size
#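 Cells are dispensed, compounds pinned in, plates held at 37 °C for 72 h, then CellTiter-Glo is added and luminescence read after 10 minutes. Cell line: parental KB-3-1 in phenol-red-free DMEM, 10% FBS.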
# KB-V1 cytotox: KB-V1 MDR subline cytotoxicity; Potency, µM (doses to about 46.1 µM), usual class: cytotoxic; hit rate 3.4% among 400,000; KB-V1 MDR cells viability, CellTiter-Glo, 72 h; note: nearly all actives have a fitted effect of over 60% in size
#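 Following 72 h at 37 degrees C with compound, KB-V1 cell viability was read by CellTiter-Glo luminescence, medium being phenol-red-free DMEM plus 10% FBS; concentration-response parameters came from normalized, curve-fitted qHTS data.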
# Active calls of the source: *; i = inactive; ? = inconclusive; . = not tested or not shown; ! = not active in a repeat; [ ] = remark or other dose. Calls come from the whole dose curve; as a rule, active = well fitted curve in the direction sought with a large enough effect; inconclusive = small, poorly fitted or top-dose-only effect, or another doubt; inactive = no such curve, though single readings can be large; an effect the other way counts as inactive or inconclusive. Unless noted, % is set by controls: 0 for no effect and ±100 for the full control effect; potency is the fitted concentration of half-maximal effect.
SMILES,HT1080 IDH1KD tx,HT1080-NT tox,KB-3-1 cytotox,KB-V1 cytotox
COc1cc(OC)c2c(-c3ccccc3)cc(=O)oc2c1C(CCN1CCCC1)c1ccc2c(c1)OCO2 (configuration not stated),?,-22%,i,i
CNC(=O)C(C)c1ncc(C(F)(F)F)cc1Cl (configuration not stated),-9%,10%,i,i
COc1cc(CNCc2ccccn2)ccc1OCC(=O)NC(C)(C)C,4%,7%,i,21µM*
COc1cc2c(C(=O)N3CCN(c4cccc(Cl)c4)CC3)cn(C)c(=O)c2cc1OC,12µM*,?,?,?
COc1cccc(-c2ccc(C#N)c(OC(=O)c3c(Cl)cccc3Cl)n2)c1,-28%,-11%,i,16µM*
Cc1cc(C)n(CC(O)Cn2c3ccccc3c3ccccc32)n1 (configuration not stated),?,-15%,i,i
N#Cc1c(C(F)(F)F)cc(=O)n2c1[nH]c1ccccc12,26µM*,4.6µM*,i,i
COc1cc(NC(=O)c2cc3c(=O)oc4ccc(C)cc4c3s2)cc(OC)c1OC,.,.,i,i
COc1cc(NC(=O)CCc2c(C)nc3c(c(C)nn3-c3ccccc3)c2C)cc(OC)c1OC,.,.,i,i
N#Cc1cccc(NC(=O)CSc2ccc3c4c(cccc24)C(=O)c2ccccc2-3)c1,7%,5%,?,21µM*
Cc1ccc(S(=O)(=O)N2CCN(c3ccc(C(=O)N4CCOCC4)cc3[N+](=O)[O-])CC2)cc1,-7%,-11%,i,2.9µM*
Cc1cc(C)cc(NC(=O)Cn2c(C)cc(C)c(C#N)c2=O)c1,.,.,i,?
COc1cc2c(cc1OC)C(COc1ccc3c(C)cc(=O)oc3c1)N(C(=O)c1ccccc1C)CC2 (configuration not stated),.,.,i,i
COC(=O)C1C2CC3c4[nH]c5cc(OC)ccc5c4CCN3CC2CC(OC(=O)CC(C)=O)C1OC (configuration not stated),?,-13%,i,i
Cc1cc(Cl)c2oc(C(=O)N3CCN(c4ccncc4)CC3)c(C)c2c1,12µM*,12µM*,?,?
CCOC(=O)c1c(C)nc2ccc(C)cn12,-2%,8%,?,i
CCOC1=C2CN(S(=O)(=O)c3ccc(C)cc3)C(c3ccc(C)cc3)CC2N(S(=O)(=O)c2ccc(C)cc2)C(c2ccccc2)C1 (configuration not stated),2%,8%,3.3µM*,?
N#Cc1c(CSCC(=O)O)cc(=O)n2c1[nH]c1ccccc12,0%,6%,i,i
COc1ccc(-c2csc(NC(C)=O)n2)cc1OC,-3%,1%,i,i
Cc1cccc(NC(=S)N/N=C/c2c[nH]c3ccccc23)c1,16µM*,23µM*,12µM*,?
Cc1ccc(C)c2nc3sc(C(=O)N4CCOCC4)c(N)c3cc12,3.3µM*,4.1µM*,?,?
O=c1c2ccccc2nc(/C=C/c2ccccc2)n1CCc1ccccc1,27%,23%,i,i
CCCCCC[N+](C)(C)CCSSCC[N+](C)(C)CCCCCC,1%,11%,i,i
CCN(CC)CC(=O)c1c(C)n(C)c2ccc(OC)cc12,.,.,i,?
CCCn1c(=N)c(C(=O)NC2CCCCC2)cc2c(=O)n3cc(C)ccc3nc21,.,.,i,i
SMILES,HT1080 IDH1KD tx,HT1080-NT tox,KB-3-1 cytotox,KB-V1 cytotox
Cc1onc(-c2c(Cl)cccc2Cl)c1C(=O)N/N=C(\N)COc1ccc(Cl)cc1,?,?,4.1µM*,i
Cc1ccc(CCNS(=O)(=O)c2cc(-c3cc(C)no3)ccc2C)cc1,.,.,i,i
Cc1cc(NC(=O)CSc2nnc(-c3ccccc3)c(-c3ccccc3)n2)no1,5.2µM*,2.9µM*,7.3µM*,5.2µM*
Cc1cccc(/C=N/NC(=O)c2ccc(NC(=O)c3ccc(Cl)cc3)cc2)n1,18µM*,18µM*,?,i
COC(=O)c1ccc2nc(-c3ccc(Cl)cc3)c(CC3CCCCC3)n2c1,13%,11%,?,16µM*
CCN(CC)CCCN(C(=O)c1ccc(OC)cc1)c1nc(-c2ccc(OC)cc2)cs1,15µM*,23µM*,?,i
C=C1c2nc3ccccc3n2C=C(c2ccc(C)cc2)N1c1ccccc1,18µM*,21µM*,16µM*,?
COc1ccc(/C=N/N(C)C2=NS(=O)(=O)c3ccccc32)cc1,-9%,10%,i,i
COC(=O)c1ccc(NC(=O)CCc2c(C)nn(-c3ccc(N4CCOCC4)nn3)c2C)cc1,.,.,i,i
O=C(NC1CCCc2ccccc21)C1CCN(S(=O)(=O)c2cccc(C(F)(F)F)c2)CC1 (configuration not stated),-22%,-2%,i,23µM*
Cn1c(=O)n(C)c2cc(NC(=O)CCl)ccc21,?,?,4.6µM*,16µM*
COc1cccc(Cn2c(=O)n(Cc3ccccc3)c(=O)c3c2c2cc(OC)ccc2n3C)c1,.,.,i,i
Cc1csc(NC(=O)CSc2ccc(-c3ccccc3)nn2)n1,-8%,0%,i,23µM*
O=C(Nc1ccc(Cc2ccncc2)cc1)C1CCC(N2C(=O)C3C4C=CC(C5CC45)C3C2=O)CC1 (configuration not stated),?,?,?,12µM*
COCCNC(=O)c1cc2c(-c3ccccc3F)nn(C)c2s1,-16%,-7%,i,i
CSc1cc(-c2ccccc2)n(C)c(=O)c1C#N,-2%,-20%,i,?
COc1cccc(CNC(=O)c2ccc(-c3nc(CS(=O)c4ccccc4)c(C)o3)cc2)c1 (configuration not stated),.,.,i,i
CCOc1cc(C(=S)N2CCCCC2)ccc1OS(=O)(=O)c1ccc(Cl)cc1,-6%,-25%,?,2.9µM*
Cc1c(C(=O)C(=O)N2c3ccc(F)cc3CCC2C)c2ccccc2n1C (configuration not stated),2.3µM*,3.3µM*,2.9µM*,2.9µM*
CSc1cccc(NC(=O)Cn2c(=O)n(Cc3ccccc3)c(=O)c3sc4ccccc4c32)c1,.,.,i,i
O=C(N/N=C(\Cc1ncc[nH]1)c1ccccc1)c1ccncc1,4.1µM*,-27%,?,i
Cc1nn2c(=O)cc(COC(=O)c3cccs3)nc2s1,.,.,i,i
Cc1sc2c(c1C)c(=O)n(-c1ccc(Cl)cc1)c(=O)n2Cc1c(F)cccc1Cl,.,.,i,i
O=C(c1cccc(S(=O)(=O)N2CCc3ccccc32)c1)N1CCc2ccccc2C1,-23%,-23%,?,i
O=C(/C=C/c1ccco1)NC(=S)Nc1nc(-c2ccc3ccccc3c2)cs1,?,?,4.6µM*,5.2µM*
SMILES,HT1080 IDH1KD tx,HT1080-NT tox,KB-3-1 cytotox,KB-V1 cytotox
C=C1C(=O)OC2C1C(OC(=O)C(C)=CC)CC(=C)C1C(O)C3OC3(C)C21O (configuration not stated),15µM*,-1%,i,i
COc1ccc(S(=O)(=O)NCc2ccccn2)cc1NC(=O)c1ccccc1F,5.8µM*,4.6µM*,1.5µM*,1.8µM*
COC(=O)c1cc(=O)nc2sc(-c3ccc(F)cc3)nn12,-14%,-5%,i,i
CCN(CCCNC(=O)CSc1cc(=O)n(CC)c2ccccc12)c1ccccc1,.,.,i,i
O=C(NCCc1ccccc1)c1nc(-c2ccc(Cl)cc2)n2c1CCCCC2,.,.,i,i
CSCCC(NS(=O)(=O)c1cccs1)C(=O)Nc1ccc(C)c(Cl)c1 (configuration not stated),.,.,i,i
COc1cc(-c2ccc3ncnc(NCc4cccs4)c3c2)cc(OC)c1OC,.,.,i,i
CC(CCCC(C)(C)O)NC(=O)c1cc(COc2ccc3ncccc3c2)on1 (configuration not stated),-22%,-5%,?,5.8µM*
COc1ccccc1OCC(=O)Nc1cccc(-c2nnc(-c3ccco3)o2)c1,?,-5%,i,i
COc1cc(NS(=O)(=O)c2ccc(NC(=O)c3ccc(Cl)cc3Cl)cc2)nc(OC)n1,.,.,i,i
